# Results filed as inconclusive are left out. Where a call stands in place of a potency, no number is given. Calls of active or inactive are those of the source. Calls come from the whole dose curve; as a rule, active = well fitted inhibition curve with a large enough effect; inconclusive = small, poorly fitted or top-dose-only effect; inactive = flat fitted curve, though single readings scatter.
# Target: Dual specificity protein kinase CLK4 (Homo sapiens) (UniProt Q9HAZ1)
# Experiment: qHTS Assay for Inhibitors of CDC-like Kinase 4 (ADP-Glo Assay) (AID 1771); note: nearly all actives have a fitted effect of over 70% in size
# Conditions: recombinant CLK4, ADP-Glo luminescence; series mostly up to 80 µM
# Experimental: NIH Molecular Libraries Probe Production Centers Network [MLPCN] NIH Chemical Genomics Center [NCGC] MLPCN Grant: 1R03MH084827-01 Assay Submitter (PI): Tom Misteli NCGC Assay Overview: Clk4 (Invitrogen, cat# PV3839) was assayed using ATP and the RS repeat peptide (AnaSpec cat # 61722) as substrates. In the assay, the ADP levels were detected using Promega ADP-Glo technology wherein the remaining ATP from the kinase reaction is first depleted with an ATPase reagent followed by a reagent that contains and enzyme which converts the ADP produced to ATP as well as Ultra-Glo luciferase and D-luciferin which generates a bioluminescence signal from the ATP. The positive control for the assay was TG003 (Sigma-Aldrich, cat# 300801-52-9) which has been described as an inhibitor of Clk 4[1].
# NCGC Assay Protocol Summary: Two uL/well of substrate-buffer solution (100 uM RS peptide, 1 uM ATP, 1x ADP-Glo Buffer A, 2 mM MgCl2, 0.5 mM EGTA, 2.5 mM DTT, 0.01% Triton X-100, final concentrations) was dispensed into 1536-well plates (Greiner, solid white, medium binding assay plates) with the Aurora Discovery BioRAPTR Flying Reagent Dispenser (FRD; Beckton-Dickenson). Twenty-three nanoliter of compound and control solutions were transferred to the assay plate using a Kalypsys pin-tool followed by 0.5 uL/well Clk4-buffer solution (25 nM Clk4, 1x ADP-Glo Buffer A, 2 mM MgCl2, 0.5 mM EGTA, 2.5 mM DTT, 0.01% Triton X-100 final concentration) dispensing for a total kinase reaction volume of 2.5 uL/ well. After 1 hr of room-temperature incubation, 2.5 uL ADP-Glo reagent was added and incubated at room temperature for 45 min to stop the kinetic reaction and degrade residual ATP. The ADP product was then converted to ATP by adding 5 uL per well of ADP-Glo Reagent II to yield a total assay volume of 10 uL/ well. Luminescence was detected after 30 min room temperature incubation with the Perkin Elmer Viewlux.
# Potency is the fitted concentration of half-maximal effect.
# Chain of Dual specificity protein kinase CLK4 (Homo sapiens) (Q9HAZ1 whole entry, looked up): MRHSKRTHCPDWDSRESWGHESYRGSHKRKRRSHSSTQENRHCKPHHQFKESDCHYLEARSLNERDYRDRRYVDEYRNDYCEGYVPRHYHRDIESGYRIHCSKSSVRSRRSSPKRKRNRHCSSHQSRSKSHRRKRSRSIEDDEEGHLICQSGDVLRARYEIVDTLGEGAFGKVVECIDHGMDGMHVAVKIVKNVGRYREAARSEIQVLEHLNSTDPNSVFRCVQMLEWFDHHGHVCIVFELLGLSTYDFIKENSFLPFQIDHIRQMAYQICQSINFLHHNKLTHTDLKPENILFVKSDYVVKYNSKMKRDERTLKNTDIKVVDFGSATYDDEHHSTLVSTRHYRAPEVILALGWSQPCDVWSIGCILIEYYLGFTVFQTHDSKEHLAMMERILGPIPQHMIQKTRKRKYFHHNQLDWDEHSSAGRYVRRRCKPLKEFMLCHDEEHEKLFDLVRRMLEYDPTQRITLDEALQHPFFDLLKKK
row,Structure (SMILES),Potency
1,COc1ccc(CNc2cc(-c3ccccc3OC)ncn2)c(OC)c1,inactive
2,COc1ccccc1-c1nc(N(C)C)c2ccccc2n1,inactive
3,COc1ncc2nc(-c3ccc(F)cc3)c(=O)n(Cc3ccc(F)cc3)c2n1,inactive
4,CN(Cc1ccco1)c1cc(-c2cccc(NS(C)(=O)=O)c2)ncn1,8.91 µM (active)
5,COc1cccc(Cn2c(=O)c(-c3ccc(F)cc3)nc3cnc(N4CCNCC4)nc32)c1,inactive
6,COc1cccc(-c2ccc3ncnc(N4CCOCC4)c3c2)c1,1.58 µM (active)
7,CN(C)C(=O)c1ccc(-c2cc(N(C)Cc3ccco3)ncn2)cc1,28.2 µM (active)
8,COc1ccc(Oc2ncc3nc(-c4cn(C)c5ccccc45)c(=O)n(C)c3n2)cc1,inactive
9,COc1ccc2[nH]cc(CCNc3cc(-c4ccc(C(=O)N(C)C)cc4)ncn3)c2c1,10 µM (active)
10,COCCn1c(=O)c(C)nc2cnc(OC)nc21,inactive
11,CS(=O)(=O)Nc1cccc(-c2nc(-n3ccnc3)c3ccccc3n2)c1,20 µM (active)
12,Fc1ccc(Nc2ccnc(-c3ccc4c(c3)OCO4)n2)cc1,31.6 µM (active)
13,CCNc1ncc2nc(-c3ccc(F)cc3)c(=O)n(-c3ccc(OC)cc3)c2n1,inactive
14,c1csc(CNc2ccnc(-c3ccc4c(c3)OCO4)n2)c1,22.4 µM (active)
15,Cc1ccccc1-c1cncnc1NCc1cccnc1,inactive
16,COc1ccc(-c2nc3cnc(N(C)C)nc3n(-c3ccccc3)c2=O)cc1,inactive
17,COc1cccc(Nc2ncc3nc(-c4ccc(Cl)cc4)c(=O)n(C[C@H]4CCCO4)c3n2)c1,inactive
18,COc1ccc(CNc2ncncc2-c2ccc(C(=O)N(C)C)cc2)c(OC)c1,inactive
19,CCNc1ncc2nc(-c3ccc(Cl)cc3)c(=O)n(C)c2n1,inactive
20,COc1ccc(Oc2ncc3nc(-c4cccc(C#N)c4)c(=O)n(C)c3n2)cc1,inactive

row,Structure (SMILES),Potency
1,COCCn1c(=O)c(-c2cc(F)cc(F)c2)nc2cnc(N(C)C)nc21,inactive
2,CN(C)C(=O)c1ccc(-c2cncnc2Nc2ccc(F)cc2)cc1,25.1 µM (active)
3,COCCn1c(=O)c(C)nc2cncnc21,inactive
4,COCCn1c(=O)c(-c2cc(F)cc(F)c2)nc2cncnc21,inactive
5,COCCn1c(=O)c(-c2cccc(C#N)c2)nc2cnc(N3CCN(C)CC3)nc21,inactive
6,Cc1cccc(CNc2ccnc(-c3cccc(C#N)c3)n2)c1,7.94 µM (active)
7,c1cncc(-c2cc(-n3ccnc3)ncn2)c1,0.708 µM (active)
8,CN(Cc1ccco1)c1nc(-c2ccoc2)nc2ccccc12,inactive
9,COc1ccc2[nH]cc(CCNc3ccnc(-c4ccc(N(C)C)cc4)n3)c2c1,14.1 µM (active)
10,COCCn1c(=O)c(CCc2ccccc2)nc2cnc(Oc3ccc(OC)cc3)nc21,inactive
11,CCNc1ncc2nc(-c3ccc(Cl)cc3)c(=O)n(-c3ccc(OC)cc3)c2n1,inactive
12,CCNc1ncc2nc(CCc3ccccc3)c(=O)n(C[C@H]3CCCO3)c2n1,inactive
13,O=c1c(-c2cc(F)cc(F)c2)nc2cncnc2n1C1CC1,inactive
14,CN(C)c1ncc2nc(-c3cc(F)cc(F)c3)c(=O)n(-c3ccccc3)c2n1,inactive
15,CN1CCN(c2ncc3nc(-c4cn(C)c5ccccc45)c(=O)n(C)c3n2)CC1,inactive
16,COCCn1c(=O)c(-c2ccccc2)nc2cnc(N3CCN(C)CC3)nc21,inactive
17,COc1ncc2ncc(=O)n(CCc3ccccc3)c2n1,14.1 µM (active)
18,COc1ncc2nc(-c3cn(C)c4ccccc34)c(=O)n(CCC#N)c2n1,inactive
19,COc1ncc2nc(C)c(=O)n(CCc3ccccc3)c2n1,inactive
20,Cc1noc(C)c1-c1cncnc1Nc1ccccc1,inactive

# Reference: PubChem BioAssay (NCATS)
